Source: PubChem BioAssay (NCATS)
Results filed as inconclusive are left out. Calls of active or inactive are those of the source. Calls come from the whole dose curve; as a rule, active = well fitted cell-killing curve with a large enough effect; inconclusive = small, poorly fitted or top-dose-only effect, or effect the other way; inactive = no such curve, though single readings can be large or run the other way.

Experiment: Quantitative High-Throughput drug screen in 47 multiple myeloma cell lines against the NCATS MIPE library collection: H1112_PLB cell viability assay (AID 1918967; note: nearly all actives have a fitted effect of over 30% in size)
Details: H1112 myeloma cells viability, ATP luminescence, 48 h; series mostly up to 45.8 µM
Procedure, shortened: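 CellTiter-Glo luminescence (ATP) after 48 h compound exposure, 37C/5% CO2; 500 cells/well; MIPE 4.0 approved/investigational drugs pinned in; DMSO = 100%, media only = 0% viability.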
Potency is the fitted concentration of half-maximal effect.

Structure (SMILES) | Potency
Cc1ccc(NC(=O)C2(c3ccc4c(c3)OC(F)(F)O4)CC2)nc1-c1cccc(C(=O)O)c1 | 0.118 µM (active)
COc1ccc(C(=O)CC2(O)C(=O)Nc3c(Cl)ccc(Cl)c32)cc1 (configuration not stated) | 13.2 µM (active)
CCCCOc1c(C(=O)c2c(F)cc(C)cc2F)cnc2n[nH]cc12 | 4.69 µM (active)
CC(=O)c1c(C)c2cnc(Nc3ccc(N4CCNCC4)cn3)nc2n(C2CCCC2)c1=O | 23.5 µM (active)
O=c1[nH]nc(Sc2ncc([N+](=O)[O-])s2)n1-c1ccc2c(c1)OCCO2 | 2.64 µM (active)
CN(C)CC=CC(=O)Nc1cc2c(Nc3ccc(F)c(Cl)c3)ncnc2cc1O[C@H]1CCOC1 | 5.9 µM (active)
Cn1c2ccccc2c2c3c(c4c5ccccc5n(CCC#N)c4c21)CNC3=O | 2.09 µM (active)
CC(NCc1ccc2c(c1)nc(NC(=O)c1ccc(-c3cn[nH]c3)s1)n2CC(C)(C)O)C(C)(C)C (configuration not stated) | 0.469 µM (active)
CC1(O)CC(c2nc(-c3ccc4ccc(-c5ccccc5)nc4c3)c3c(N)nccn23)C1 (configuration not stated) | 23.5 µM (active)
CC(=O)OCC(=O)[C@@]1(O)[C@H](C)C[C@H]2[C@@H]3C=C(C)C4=Cc5c(cnn5-c5ccccc5)C[C@]4(C)[C@@H]3[C@@H](O)C[C@@]21C | 10.5 µM (active)
CCS(=O)(=O)c1cccc(-c2cc(C(=O)NC3CCN(C)CC3)c(C)c3[nH]c4ncc(C)cc4c23)c1 | 4.69 µM (active)
Cc1ccc(C(=O)Nc2cccc(C(F)(F)F)c2)cc1-c1ccc2nc(NCCN3CCOCC3)ncc2c1 | 14.8 µM (active)
OCCCNc1cc(-c2ccnc(Nc3cccc(Cl)c3)n2)ccn1 | 0.059 µM (active)
CC(C)c1ccccc1Cc1cc(C(=O)Nc2ccc(S(=O)(=O)c3ccccc3C(C)(C)C)cc2)c(O)c(O)c1O | 6.62 µM (active)
N#CCNC(=O)c1ccc(-c2ccnc(Nc3ccc(N4CCOCC4)cc3)n2)cc1 | 18.7 µM (active)
CN1CC[C@@H](c2c(O)cc(O)c3c(=O)cc(-c4ccccc4Cl)oc23)[C@@H](O)C1 | 0.132 µM (active)
NC(=O)Nc1cc(-c2cccc(F)c2)sc1C(=O)N[C@H]1CCCNC1 | 1.48 µM (active)
CN(C)Cc1c(C(=O)NCCOc2ccc(C(=O)NO)cc2)oc2ccccc12 | 1.87 µM (active)
Cc1[nH]nc2ccc(-c3cncc(OC[C@@H](N)Cc4ccccc4)c3)cc12 | 1.87 µM (active)
COC(=O)[C@]12CCC(C)(C)C[C@@H]1[C@@H]1C(=O)C=C3[C@@]4(C)C=C(C#N)C(=O)C(C)(C)[C@@H]4CC[C@@]3(C)[C@]1(C)CC2 | 0.418 µM (active)
O=C(CCCCCCNC(=O)c1cnc(N(c2ccccc2)c2ccccc2)nc1)NO | 13.2 µM (active)
CC=C1NC(=O)[C@H]2CSSCCC=C[C@H](CC(=O)N[C@H](C(C)C)C(=O)N2)OC(=O)[C@H](C(C)C)NC1=O | 0.0372 µM (active)
CC1=C(CO)C(=O)O[C@@H]([C@@H](C)[C@H]2CC[C@H]3[C@@H]4C[C@H]5O[C@]56[C@@H](O)C=CC(=O)[C@]6(C)[C@@H]4CC[C@]23C)C1 | 0.418 µM (active)
CC(=O)Nc1nc(C)c(-c2ccc(Cl)c(S(=O)(=O)NCCO)c2)s1 | 1.48 µM (active)
O=C(Nc1cc(C(F)(F)F)cc(C(F)(F)F)c1)c1cc(Cl)ccc1O | 1.87 µM (active)
O=C(Nc1cn[nH]c1-c1nc2ccc(CN3CCOCC3)cc2[nH]1)NC1CC1 | 3.32 µM (active)
CNc1nccc(-c2cccnc2Oc2cc(C(=O)Nc3cccc(C(F)(F)F)c3)ccc2C)n1 | 14.8 µM (active)
